SMILES strings stand for the structures. The whole screen tested about 69,000 compounds, of which about 8,600 (12%) showed an effect of 50% or more. Many of the other results were omitted from the sample, so strong results are more common in it than they were.

This assay concerns Plasmodium berghei. As to the kind of experiment: Screen against P. berghei liver stage (PbLuc), transformed with Luciferase, at 10uM. Format: functional, HepG2. The settings on record: tested at 10 uM.
Consider `CC(C)c1nc(C2CCCN(C(=O)Cn3ccccc3=O)C2)no1` (stereo unspecified), for which the INHIBITION is reported as -7.31%.
With `Cc1cc(C)c2c(c1)C(NCc1c(C)nn(C)c1N(C)C)CCO2` (stereo unspecified) the figure was 16.515%; with `COc1cccc2c1OCC(CNC(=O)Cc1c(C)nc(N)nc1C)C2` (stereo unspecified), -13%.
For `CC(C)C(NC(=O)Cc1ccccc1)C(=O)NCc1ccc(O)nc1` (stereo unspecified), the INHIBITION is reported as 0.991%.
Consider `Cc1cc(NC(=O)C(C)Cn2cncn2)no1` (stereo unspecified), for which the INHIBITION was -1.445%.
For `Cc1nc(CNC(=O)CCCc2cccs2)no1`, the INHIBITION is given as 35.9%.
With `Cc1cc(C(=O)N2CCOC(c3ccc(Cl)c(Cl)c3)C2)[nH]n1` (stereo unspecified) the figure was 81%; with `CCS(=O)(=O)N1Cc2c(Cn3ccnc3)nn(C)c2C1`, 26.5%.
Regarding `Cc1ccnc(OC[C@]23COC[C@H]2CN(C(=O)c2cnccn2)C3)n1`, the INHIBITION was 32.2%.
The value for `Cc1[nH]ncc1CCCNC(=O)Nc1ccc(F)cc1` was 78.2%; that for `Cc1cccc(N2CCN(C(=O)CCCC(=O)N(C)C)C(C)C2)n1` (stereo unspecified) was 39.3%.
As for `CC(NC1CCN(CCc2ccncc2)CC1)c1cnn(C(C)C)c1` (stereo unspecified), the INHIBITION stood at 37.9%.
In the case of `CS(=O)(=O)CCN(CCc1cccc(F)c1)C1CC1`, the INHIBITION came to 30.9%.
Turning to `CCCc1nc(CN2CCCCC2Cn2cncn2)cs1` (stereo unspecified), the INHIBITION worked out at 30.6%.
The value for `Cc1cc2nc(C(C)C)cc(NCCc3cccn3C)n2n1` was 39.5%; that for `Cc1nc(N2CCN(C(=O)c3ccncc3)CC2)c2c(n1)c(C)nn2C` was 33.3%; that for `CN1CCC(N(C)CCC(=O)N2CCN(Cc3cccc(F)c3)CC2)C1` (stereo unspecified) was -0.991%.
The value for `COc1ccc(CN2C[C@H]3CN(c4ccsc4)C(=O)[C@H]3C2)cc1` was 50%.
The value for `CCN(CCn1cccn1)Cc1nc(-c2ccc(F)cc2)oc1C` was 62.4%.
With `c1ccc2c(c1)cnn2CCCNC1CCOC2(CCOCC2)C1` (stereo unspecified), the INHIBITION came out at -9.39%.
Consider `CCc1cn[nH]c1C1CCN(c2cc(C)c3cccc(OC)c3n2)CC1`, for which the INHIBITION was 42.7%.
With `Cc1nc2ccc(C(=O)N3CC[C@H](O)[C@@H](N4CCOCC4)CC3)cc2[nH]1` the figure was -5.71%.
With `O=C(NCC1CCOCC1)[C@@H]1CC[C@@H]2[C@@H](CCN2Cc2ccncc2)O1` the figure was -54.7%.
With `O=C(Cc1ccccc1)NCc1ncc(-c2ccccc2C(=O)O)cn1` the figure was 1.65%; with `O=C1C(n2nnc(-c3ccsc3)n2)CCN1CC(F)(F)F` (stereo unspecified), -35.9%; with `O=C(CC1CCN(c2cccnn2)CC1)Nc1cccnc1`, 21.1%.
As for `Nc1cc(CCCNC(=O)NC2CCCC2)nn1-c1ccccc1`, the INHIBITION is recorded as -26.2%.
The value for `CCOC(=O)CNC(=O)NCc1cccn1Cc1ccc(F)cc1` was 16.8%.
For the compound `CCc1nc(Cn2ccnc2-c2nccn2C)no1`, the INHIBITION was found to be 45.2%.
With `O=C(CCC1CCCO1)NCc1ccccc1Cn1cncn1` (stereo unspecified), the INHIBITION came to 34.7%.
The value for `CN(Cc1ccc(Cl)s1)C(=O)CN(C)C1CCc2ccccc21` (stereo unspecified) was 82.5%.
Take `COc1ccccc1-c1ccc(NCc2cn3c(n2)SCC3)nn1`: the INHIBITION stood at 9%.
With `c1ccc(-n2cc(CNCC3CCCN3c3cccnn3)nn2)cc1` (stereo unspecified) the figure was 18.2%; with `Cc1ccc(S(=O)(=O)N2CC[C@@H]3C[C@H](NC(=O)c4n[nH]cc4Cl)[C@@H]32)cc1`, 6.521%; with `COCCN1CCN(Cc2c(C)noc2C)Cc2ccc(C)nc21`, 33%.
The value for `CCn1cc(NS(=O)(=O)c2ccc(Br)s2)c(C(N)=O)n1` was 61.6%; that for `CC(C)c1nc(CN2CCN(Cc3ccccn3)CC2)cs1` was -53.5%.
With `C=C(C)COc1ccccc1CNCCc1c[nH]cn1` the figure was 21.7%.
Consider `CC(c1cccc(Cl)c1)N(C)Cc1nc2c(cnn2C)c(=O)[nH]1` (stereo unspecified), for which the INHIBITION was 15.32%.
The value for `Cc1ccc2nc(C)cc(NCCNS(=O)(=O)c3cn(C)nc3C)c2c1` was 55.5%; that for `COc1ccccc1N1CCN(C(=O)CSCC2CC2)C(C)C1` (stereo unspecified) was 51.2%; that for `CCc1nc(C2CCCN2C(=O)CCCn2cncn2)no1` (stereo unspecified) was -59.4%.
`COCCOCCC(=O)N1CCC(c2ccccc2C)C1` (stereo unspecified): the INHIBITION was found to be 55.2%.
Consider `COCCN1CCC(CNC(=O)c2c[nH]c(=O)c(Cl)c2)CC1`, for which the INHIBITION is listed as -16%.
With `Cn1ccc(C(=O)NCc2ccccc2CN2CCCC2)cc1=O`, the INHIBITION is reported as 13.6%.
Take `c1cc(CN2C[C@@H]3OCCN(CCN4CCCC4)[C@@H]3C2)co1`: the INHIBITION was determined as 15.7%.
The value for `Cc1csc(CN(C)C(=O)Nc2cnn(CC3CCCO3)c2)n1` (stereo unspecified) was 0.825%.
With `CN(Cc1ccco1)C(=O)CN1CCOC(Cn2cncn2)C1` (stereo unspecified) the figure was -0.219%; with `Cc1cnn(CC2CCCN2CC(=O)NCc2ccccn2)c1` (stereo unspecified), -28.9%; with `Cc1ccc(C#N)c(N2CCC3(CCCN(C4CCOCC4)C3=O)C2)n1` (stereo unspecified), -20.8%.
Consider `O=C(c1cnc2ccccn12)N1CCCC(c2ccn[nH]2)C1` (stereo unspecified), for which the INHIBITION is reported as -0.71%.
Take `O=C(c1ccncc1)N1CCC(c2nc(O)cc(-c3ccncc3)n2)C1` (stereo unspecified): the INHIBITION is 48.3%.
With `CC(=O)N(C)Cc1ccccc1NCc1c(C)cccc1C`, the INHIBITION is 50.2%.
With `Cc1nccn1CCCN1CCCC(c2nccn2C)C1` (stereo unspecified) the figure was 34.2%; with `CNC(=O)N1CCCCC1CCNS(C)(=O)=O` (stereo unspecified), -2.48%; with `NC(=O)c1cc(NC(=O)N2CCOCC2)ccc1F`, 33.5%.

The values above are taken from ChEMBL document CHEMBL4513216, “Probing the Open Global Health Chemical Diversity Library for Multistage-Active Starting Points for Next-Generation Antimalarials” (ACS Infect Dis, 2020).
